High-throughput results from PubChem.
Only some compounds are listed: those with a hit (about 4.8% of all), similar ones and a draw of the others.
ALR H2O2 inh – inhibitors of human ALR sulfhydryl oxidase, primary screen, biochemical, H2O2 detection, HRP-luminol luminescence, single point. FAD-linked sulfhydryl oxidase ALR (Homo sapiens), P55789. purified ALR, DTT oxidation. inhibition, % (test concentration not listed). 290,000 tested, 3.8% active. AID 485317, 2010;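 active means mean replicate inhibition above about 79%, with every replicate also reaching it, limit read from the data; inconclusive means only one of the two criteria met; inactive means mean below limit and not every replicate reaching it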
Target sequence (P55789 whole entry, looked up): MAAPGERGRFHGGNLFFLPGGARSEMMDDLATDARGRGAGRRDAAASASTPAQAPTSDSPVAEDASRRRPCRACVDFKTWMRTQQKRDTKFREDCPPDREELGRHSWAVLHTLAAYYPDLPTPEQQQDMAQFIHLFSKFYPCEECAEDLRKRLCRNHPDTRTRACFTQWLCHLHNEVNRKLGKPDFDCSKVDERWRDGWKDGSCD
Mot1-301 SUMO – yeast Mot1-301 growth rescue at high temperature, primary screen, SUMOylation pathway inhibitor project, S. cerevisiae, ATP luminescence, 38.5C; S. cerevisiae Mot1-301 growth rescue; percent above DMSO median, 100 means doubled; growth rescue, % at 18.8 µM; 320,000 tested, 1% active;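 active means every valid replicate shows activation above 250% relative to neutral control wells; inactive means the rest, any valid replicate at or below 250%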;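 further: OY570 slx delta 5 strain wells were the positive control but not used for scaling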
AI-2 QS mod – Vibrio harveyi AI-2 quorum sensing modulators, primary screen, JMH597 strain, luminescence/OD600 ratio; 300,000 tested, 0.4% active; Vibrio harveyi JMH597 AI-2 luminescence/OD600 ratio, 9 h; hits give low values; strain lacks LuxN and CqsS sensors; 0 = neutral-control median; AID 2094, 2009; activity change, % at 7.5 µM; in the data active means activity change below about -75%, passing the limit was not always enough; inconclusive means no clear call, values can overlap the other calls;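 further: luminescence divided by OD600 gain over 9 h not by final OD600 alone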
HIF act – HIF pathway transcriptional activators, primary screen, cell-based, U2OS HRE-luciferase, luminescence; U2OS HRE-luciferase reporter; normalized: DMSO 0%, desferrioxamine 100%; activation, % at 7.5 µM (by protocol); 300,000 tested, 0.32% active; AID 1910, 2009;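 active means mean activation of at least 10% of the iron chelator positive control signal, with at least half of replicates also reaching 10%; inconclusive means mean and replicate majority disagree about reaching 10%; inactive means mean and most replicates under 10%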
Active calls of the source: *; i = inactive; u = inconclusive; x = not tested or not shown.

SMILES	ALR H2O2 inh	Mot1-301 SUMO	AI-2 QS mod	HIF act
O=C(CSc1nc(=O)n2ccccc2n1)N1CCCCCC1	x	6	21	0
Cc1ccc(CNC(=O)C2CCCN2C(=O)Nc2ccc(F)cc2)cc1 (stereo unspecified)	-15	-4	8	2
CCCOC(c1ccccc1)(c1ccc(C(F)(F)F)cc1)C(Oc1nc(C)cc(C)n1)C(=O)O (stereo unspecified)	96*	9	32	-1
COc1cccc2c(N/N=C/c3ccccc3)cc(C)nc12	87*	-1	18	-4
C=CCc1cc(/C=C2/NC(=S)NC2=O)cc(OC)c1O	34	0	32	-1
CCn1c(N)[n+](CC(=O)Nc2ccc(SC(F)F)cc2)c2ccccc21	89*	-5	8	0
CCOc1ccc(/C=C/C(=O)Oc2ccc(OC)cc2)cc1	0	237	9	1
COc1ccc(-n2nnnc2SCC(=O)c2ccc(O)c(O)c2)cc1	x	13	-4	0
Cc1ccc2c(c1)[C@@H]1[C@H](CO2)[C@H](c2ccccc2)[C@]2(C)C(=O)N[C@H](C)C(=O)N12	-4	-15	x	x
CCC(=O)N1CCc2cc(S(=O)(=O)NCCC(=O)N3CCN(c4cccc(OC)c4)CC3)ccc21	34	31	17	30*
O=C(CSC1=NCCS1)Nc1nc2ccccc2s1	90*	8	9	2
CCCN(C(=O)COc1ccc(C(C)=O)cc1OC)C1CCS(=O)(=O)C1 (stereo unspecified)	-4	-8	x	x
CC1CCCCC12NC(=O)N(CC(=O)N1CCN(S(=O)(=O)Cc3ccccc3)CC1)C2=O (stereo unspecified)	-10	0	x	x
O=S(=O)(c1cccc(F)c1)N1CCN(Cc2cc3c(cc2Br)OCCO3)CC1	-17	1	x	x
Cc1nc2ccc(NS(=O)(=O)c3cccc([N+](=O)[O-])c3)cc2s1	-2	3	x	x
NNC(=O)c1cc2sccc2s1	98*	90	12	0
O=C1c2ccccc2C(=O)c2c(Nc3ccc(CCO)cc3)ccc(O)c21	-1	-13	-7	-15
CCOC(=O)c1ccc(NC(=O)Cn2ncc(Cl)c(Cl)c2=O)cc1	1	-15	-96*	-1
S=c1[nH]nc(-c2ccc(Cl)cc2Cl)n1-c1ccc(Cl)cc1	94*	1	28	-12
COc1ccc(CN=CC2=C(O)CNC2=O)cc1	-12	18	4	-1
CCn1cc(C(=O)Nc2ccccc2C(=O)OC)cn1	-17	3	19	0
CCN1C(=O)C(=O)N(CC(=O)c2cc(C)n(C3CC3)c2C)C1=O	89*	6	x	x
CC(=C\c1ccccc1)/C=C1/SC(=O)N(CCCC(=O)Nc2ccc(C(=O)O)cc2)C1=O	97*	235	0	0
CC12CCC(C(=O)N/N=C/c3ccc(O)cc3)(OC1=O)C2(C)C (stereo unspecified)	99*	i	16	0
Cc1ccccc1-n1c(-c2ccc(=O)[nH]n2)n[nH]c1=S	17	-25	10	0
SMILES	ALR H2O2 inh	Mot1-301 SUMO	AI-2 QS mod	HIF act
C[C@H](NC(=O)N1CCn2c1nc1ccccc12)C(=O)NCc1ccccc1	1	5	9	-1
CCN(CC)CCCCNc1ncc2cc(-c3cc(OC)cc(OC)c3)c(NC(=O)NC(C)(C)C)nc2n1	-12	277*	9	-1
COc1ccc(-n2c(SC)nc3sc4c(c3c2=O)CCN(C)C4)cc1	x	x	28	0
CCOC(=O)C1=C(COC(=O)/C=C/c2cc(OC)c(OC)c(OC)c2)NC(=O)NC1C (stereo unspecified)	11	-4	10	0
COc1ccc(N(CC(=O)NCCSCc2ccc(Cl)cc2)S(C)(=O)=O)cc1Cl	-3	17	1	0
COc1ccc(Cl)cc1NC(=O)C1CCCN(S(C)(=O)=O)C1 (stereo unspecified)	-15	-20	7	-1
COc1ccccc1NC(=S)N(Cc1cccs1)C1CCCC1	x	-16	1	-1
O=C1c2c(O)cc(O)cc2O[C@H](c2ccc(O)c(O)c2)[C@H]1O	99*	43	-6	1
Cc1ccccc1Nc1nc(CSc2nnnn2-c2ccccc2)cs1	98*	-6	8	0
CCC(=NCc1ccco1)c1c(C(F)(F)F)[nH]n(-c2nc3ccccc3s2)c1=O	86*	-20	17	0
Cc1cc(C)cc(-n2ncc3c2CCCC3NC(=O)CCN2Cc3ccccc3C2=O)c1 (stereo unspecified)	-14	-7	1	0
FC(F)(F)c1ccc(-c2nc(=S)[nH][nH]2)cc1	99*	272	3	96*
O=C(NN=C1CCCC1)c1cc(-c2ccccc2)n[nH]1	97*	1	8	0
CS(=O)(=O)Nc1ccc(C(=O)NCCSc2ccc(Cl)cc2)cc1	-3	60	11	0
Cc1ccc(N2CCN(c3ccc(NC(=O)CCC(=O)O)cc3)CC2)cc1	64	-1	6	0
COc1ccccc1NC(=O)C1CCN(C(=O)NCc2ccccc2)CC1	3	1	40	0
CCn1c(Cc2ccccc2)nnc1SCC(=O)Nc1nc2ccccc2s1	-7	-7	7	0
CC(C)NC(=O)Cc1ccc(Br)cc1	x	7	2	0
CC(=O)N1c2ccccc2C2CCCC[C@H]21 (stereo partly specified)	2	0	x	x
COc1cccc(OC)c1C(=O)Nc1ccc(C)cc1C(=O)c1ccccc1	5	293	13	0
COc1ccc(OC)c(C2C3=C(COC3=O)Nc3cc4c(cc32)OCO4)c1 (stereo unspecified)	99*	-1	28	0
CCOC(=O)C1=C(N)Oc2cc(O)ccc2C1c1ccccc1 (stereo unspecified)	-4	242	7	-15
CC1(c2ccc(Cl)cc2)NC(=O)N(CN2CCOCC2)C1=O (stereo unspecified)	-4	14	32	0
CCN(CC)C(=O)c1cccc(NC(=O)c2ccccc2OCc2c(C)noc2C)c1	-1	-4	x	x
CCOCCCn1c(SCC(=O)Nc2ccc3[nH]c(=O)[nH]c3c2)nc2ccccc2c1=O	12	6	21	1
SMILES	ALR H2O2 inh	Mot1-301 SUMO	AI-2 QS mod	HIF act
O=C(c1ccco1)N1CCN(C(=O)C2CC(=O)N(c3ccccc3)C2)CC1 (stereo unspecified)	-2	-3	25	0
CCCS(=O)(=O)N1CCC(C(=O)NCCN(CC)c2ccccc2)CC1	71	10	3	0
O=C(CN1CCN(c2ncccn2)CC1)N1CCCc2c1c(=O)oc1ccc(O)cc21	1	8	x	x
CCOc1ccc(C(=O)CC(NCc2cccs2)C(=O)O)cc1 (stereo unspecified)	97*	9	14	1
Cc1ccc2nc(N3C(=O)CNC3=S)sc2c1	93*	-48	8	2
Cc1cc(C(=O)CSc2nn3c(=O)c(C(C)(C)C)nnc3s2)c(C)n1C	92*	168	19	0
